Our source for the sensor-assay potency score (higher = more potent) values is the OligoGym collection.
Further: reference of the scale not given here.

The first assay deals with NRN1. Description: pooled miR-30 sensor sort-seq; sequence = guide strand. As to conditions: shRNA.
In the case of TGATGTTCGTCTTGTCGTCCAG, the sensor-assay potency score (higher = more potent) was -0.489.
Turning to TTGGATGTTGAGGTTTTTGGAT, the sensor-assay potency score (higher = more potent) is -0.637.
Take TTGATGTTCGTCTTGTCGTCCA: the sensor-assay potency score (higher = more potent) was found to be 0.18.
As for TCGTCTTGTCGTCCAGGCCCTG, the sensor-assay potency score (higher = more potent) was -1.79.
On to TTCTTTTCTCAGTTTATCCCAC, for which the sensor-assay potency score (higher = more potent) was -0.535.
For the sequence TTCGTCTTGTCGTCCAGGCCCT, the sensor-assay potency score (higher = more potent) is -0.542.
Regarding ATCAGTGAAATATATCTGCCGT, the sensor-assay potency score (higher = more potent) was -0.0404.
On to TCAGTGAAATATATCTGCCGTT, for which the sensor-assay potency score (higher = more potent) is -1.
Still for that read-out and setting: with TTGAAGACCGCATCGCACTTGC the figure was 0.325; with TCTTGATGTTCGTCTTGTCGTC, -0.712.
For the sequence TTGTCGTCCAGGCCCTGCGGGT, the sensor-assay potency score (higher = more potent) is -1.62.
On the same count and under the same terms, under TTATCCCACATATCTTTCGCCC stands -1.13.

The target of the next assay is NRTN. The assay is described as above. As to conditions: shRNA.
For the sequence TCGTCCTCGTAGGCCGTCGGGC, the sensor-assay potency score (higher = more potent) is -1.36.
In the case of TGGCGCAGTCGTCGCAGCCCGA, the sensor-assay potency score (higher = more potent) is -1.96.
The same measure, in the same setting: under TATCTCAGTACAGTTATCGCGA stands 0.0428; under TCTCAGTACAGTTATCGCGAGA, -1.15.
As for TCCTCGTAGGCCGTCGGGCGGC, the sensor-assay potency score (higher = more potent) was -1.9.
Still for that read-out and setting: with TAGCGGAACAGCACCGTCTCGT the figure was -0.209; with TCGTCGCAGCCCGAGGTCGTAG, -1.65; with AACAGCACCGTCTCGTCGGACG, -1.59.
The same measure, in the same setting: under ATGGACAGCACGGAGCTGCAGA stands -1.37.
Consider TGCACCGTGTGGTAGCGGCTGT, for which the sensor-assay potency score (higher = more potent) was -1.01.

Another assay addresses NRXN1. The description is as above. Particulars: shRNA.
On to TATTTTTATATACAACCTCTTT, for which the sensor-assay potency score (higher = more potent) was -1.15.
Turning to TAAAGATATATGTCGTCCCAGG, the sensor-assay potency score (higher = more potent) was -1.02.
Same read-out and setting: under TTTGTGTCAATCTTTACAGTGT stands 0.163; under AAGATTGACATAATCAGCCGAT, 0.46; under TTTCTTTAGCTACTCCTCCTAT, -0.523.
Regarding TAGAATTAATCCATCTAGGGAT, the sensor-assay potency score (higher = more potent) is -0.432.
As to ATTGTTGCAAGCACACACCTTG, the sensor-assay potency score (higher = more potent) was -0.22.
For TTTTGAGACAAGTCGTAGCAGA, the sensor-assay potency score (higher = more potent) is -0.143.
Turning to TATCATTGAGGTTATAGCCAGC, the sensor-assay potency score (higher = more potent) is -0.792.
Still for that read-out and setting: under TATTTCTATACAAGTGTCCATT stands -1.16.
For TAAGTTTATATTATGTCTCAGA, the sensor-assay potency score (higher = more potent) is -0.557.
For the sequence TTGAACTTCAGCCATTTGCCGG, the sensor-assay potency score (higher = more potent) is -0.927.

A further assay concerns the target NT5C3L. Described as above. Particulars: shRNA.
Regarding TCAGAAATCACCTGTAACCGGT, the sensor-assay potency score (higher = more potent) is -0.094.
As for TAGCCCGTTGACCACATCCAGA, the sensor-assay potency score (higher = more potent) is -1.7.
For TATCTGAAACTTCTGAATCTTC, the sensor-assay potency score (higher = more potent) was -0.418.
Regarding TTGTGTGCTTTGGTCCACCATT, the sensor-assay potency score (higher = more potent) is -1.32.
Still for that read-out and setting: with TTGGACTCTCTAACCACCTGGG the figure was 0.443; with TTTCCATTATATGCAAACCTGC, -1.3.
